# DAX1 inh-1 – inhibitors of human orphan nuclear receptor DAX1 (NR0B1); P51843; HEK293 Gal4-DAX1 luciferase reporter, luminescence; inhibition, % at 6.75 µM; 340,000 tested, 0.99% active;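 active means inhibition above the mean over all tested compounds plus 3 SD, cut at about 4.2% in these data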;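 further: 0% = DAX1-transfected cells with DMSO and 100% = empty-vector control cells with DMSO; inhibition shows as a rise in luminescence from relieved DAX1 repression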
# hgDAF12 agonist – hgDAF-12 agonism, primary luciferase screen | HEK293 GAL4-hgDAF12 UAS-luciferase reporter, agonist luminescence; normalized to butyrate control | activation, % at 6.8 µM | 370,000 tested, 1.8% active | AID 687014;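 active means activation above a cutoff set at the mean of all screened compounds plus 3 SD, cut at about 10% in these data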;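 further: 0% = DMSO wells and 100% = sodium butyrate wells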
# hcDAF-12 act – H. contortus DAF-12 activation, primary screen. activation, % at 6.8 µM. 370,000 tested, 1.4% active. HEK293 hcDAF-12 lit1-tk-luc reporter, luminescence; 0% DMSO, 100% Δ7-dafachronic acid;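 active means activation above the mean of all tested compounds plus 3 SD, cut at about 5.5% in these data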;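 further: 100% = response to 3 µM Δ7-dafachronic acid high control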
# ssDAF12 agonist – activates DAF-12 receptor from parasite S. stercoralis; HEK293 ssDAF-12/GRIP1 lit1-tk-luc reporter, luminescence; % of 3 µM dafachronic acid response; activation, % at 6.8 µM; 370,000 tested, 1% active;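 active means activation above the mean over all tested compounds plus 3 SD, cut at about 0.9% in these data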;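 further: 0% = DMSO-only wells and 100% = 3 µM delta7-dafachronic acid wells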
# DAX1 inh-2 – DAX1 (NR0B1) inhibition, primary screen. HEK293T StAR-luciferase reporter, SF-1/DAX-1 repression relief. inhibition, % at 6.8 µM. 370,000 tested, 1.1% active. AID 652010;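 active means inhibition above the mean over all tested compounds plus 3 SD, cut at about 3.6% in these data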;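 further: 0% = DAX-1 cells with DMSO and 100% = cells lacking DAX-1 with DMSO; higher inhibition means more luminescence from relief of DAX-1 repression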
# AHR act – human AHR activation; P35869; AHR-responsive luciferase reporter cells, luminescence; activation, % at 5 µM; 320,000 tested, 2.5% active; in the data active means activation above about 47%;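 further: 0% = vehicle wells and 100% = reference agonist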
# Target sequence (P35869 whole entry, looked up): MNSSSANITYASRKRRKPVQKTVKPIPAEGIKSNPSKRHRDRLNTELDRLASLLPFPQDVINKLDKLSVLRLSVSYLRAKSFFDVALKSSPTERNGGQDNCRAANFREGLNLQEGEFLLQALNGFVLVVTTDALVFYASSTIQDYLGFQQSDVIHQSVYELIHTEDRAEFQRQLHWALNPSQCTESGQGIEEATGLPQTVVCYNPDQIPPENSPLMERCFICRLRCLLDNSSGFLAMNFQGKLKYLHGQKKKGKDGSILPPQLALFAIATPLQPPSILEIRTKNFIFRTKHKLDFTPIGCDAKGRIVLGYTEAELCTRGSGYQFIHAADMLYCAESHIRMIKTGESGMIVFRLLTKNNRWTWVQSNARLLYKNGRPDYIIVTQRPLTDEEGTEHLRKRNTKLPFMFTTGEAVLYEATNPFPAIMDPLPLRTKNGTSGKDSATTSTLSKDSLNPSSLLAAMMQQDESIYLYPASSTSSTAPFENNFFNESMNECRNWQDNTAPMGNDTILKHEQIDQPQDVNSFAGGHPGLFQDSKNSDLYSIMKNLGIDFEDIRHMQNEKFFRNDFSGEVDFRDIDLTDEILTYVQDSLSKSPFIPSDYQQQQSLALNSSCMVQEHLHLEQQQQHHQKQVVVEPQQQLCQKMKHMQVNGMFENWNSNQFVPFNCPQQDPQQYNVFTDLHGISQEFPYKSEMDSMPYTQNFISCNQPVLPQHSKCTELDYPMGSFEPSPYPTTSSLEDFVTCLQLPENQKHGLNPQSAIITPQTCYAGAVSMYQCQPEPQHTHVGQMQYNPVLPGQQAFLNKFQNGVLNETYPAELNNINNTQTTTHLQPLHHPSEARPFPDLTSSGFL
# AHR act cf – confirmation of human aryl hydrocarbon receptor activators; AID 2845; 2,300 tested, 87% active; human cells, AHR-responsive luciferase reporter, luminescence; activation, % at 9 µM; shares compounds with AHR act; in the data active means activation above about 49%;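 further: HepG2 hepatoma cells carrying a DRE-driven firefly luciferase reporter; 0% = vehicle wells and 100% = reference agonist wells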
# PXR act counter – activates human PXR in AHR activator counter-screen. shares compounds with AHR act. cell-based PXR reporter, luciferase luminescence. activation, % at 11.6 µM. 2,300 tested, 88% active; in the data active means activation above about 11%;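 further: human hepatoma DPX-2 cells expressing full-length human PXR; 0% = DMSO and 100% = reference agonist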
# Active calls of the source: *; nt = no result given. Sampled rows, rich in hits. Any-hit rate of the full collection: about 5.7%.
SMILES,DAX1 inh-1,hgDAF12 agonist,hcDAF-12 act,ssDAF12 agonist,DAX1 inh-2,AHR act,AHR act cf,PXR act counter
COc1ccc(-c2nc3ncccc3o2)cc1NC(=O)c1cccs1,2,0,-1,-1,0,81*,43,30*
CCCc1c(C(=O)Nc2ccc(F)cc2F)cnn1-c1ccccc1,-1,0,-2,-1,0,83*,91*,71*
Cc1ccc([C@H]2C(C(=O)O)=CC[C@@H](c3ccc4c(c3)OCO4)N2S(=O)(=O)c2ccc(C)cc2)cc1,0,-3,-1,-1,0,2,nt,nt
O=C1CN(c2nc(-c3cccnc3)nc3sc4c(c23)CCCC4)CCN1,-1,-2,-3,-2,-1,17,nt,nt
Cc1cccc(C)c1NC(=O)C(c1ccncc1)n1c(=O)c(-c2ccccc2)nc2ccccc21 (stereo not drawn),nt,6,1,0,1,nt,nt,nt
Cc1cc(Br)c(OCc2ccc(C(=O)N/N=C3\CC4CC=CC34)cc2)c(Br)c1 (stereo not drawn),1,3,-1,0,0,105*,79*,11*
CN(Cc1ccccc1)N=Nc1ccccc1,1,4,1,-1,-1,nt,nt,nt
CNC(=S)N/N=C/c1cn(CCOc2ccccc2OC)c2ccccc12,0,-3,-3,-1,-1,80*,62*,110*
S=c1[nH]c2ccccc2n1CCOc1ccccc1,2,0,0,-1,0,96*,102*,77*
Cc1cc(OCCn2ccnc2)cc(C)c1Cl,0,-2,-3,-1,0,80*,55*,16*
Cc1cc(-c2ccccc2)nc(N2CCN(c3ccccn3)CC2)n1,1,-2,0,-1,0,81*,93*,19*
Cc1ccc(-c2cc3cccc[n+]3cc2-c2ccc(C)cc2)cc1,-5,-10,-5,-3,-3,-8,nt,nt
CSc1ccc(C2Nc3ccccc3-c3cc(C)nn32)cc1 (stereo not drawn),-1,6,1,-1,0,101*,100*,29*
O=S1(=O)c2ccc(Br)cc2OC[C@H](Cc2ccccc2)N1Cc1cn(Cc2ccc(Cl)cc2)nn1,nt,3,1,-1,-1,nt,nt,nt
CC1(C)c2ccccc2-c2nc3ccccc3cc2C1O (stereo not drawn),1,4,4,0,0,19,nt,nt
O=C(Nc1ccc(N2CCOCC2)cc1)c1csc([C@@H]2O[C@H](CO)[C@H](O)[C@H](O)[C@H]2O)n1,nt,5,0,-1,-1,nt,nt,nt
CCCCNC(=S)Nc1cccc2cnccc12,-1,-2,0,0,-1,89*,61*,13*
C/C(=N\NC(=O)c1cccnc1)c1ccc(OC2OCCOC2Oc2ccc(/C(C)=N/NC(=O)c3cccnc3)cc2)cc1 (stereo not drawn),0,2,-2,-1,0,20,nt,nt
NNc1nc2sc3c(c2c(=O)[nH]1)CCc1ccccc1-3,0,0,1,0,0,133*,78*,nt
Cc1ccsc1/C=N/NC(=O)C(O)c1ccccc1 (stereo not drawn),1,0,2,-2,0,1,nt,nt
CC(=O)Nc1ccc(N=NN2CCOCC2)cc1,-1,2,-1,-1,0,0,nt,nt
CCC(NC(=S)NC1CCCCC1)c1ccccc1 (stereo not drawn),-2,-4,-4,-1,-3,nt,nt,nt
O=C(O)CSc1nnc(-c2ccc(Cl)cc2Cl)n1-c1ccccc1,3,3,-2,-1,0,0,nt,nt
O=C(NC(=S)N1CCCc2ccccc21)c1ccc(Br)cc1,0,3,5.9*,-1,0,88*,84*,20*
O=C(NC1CCCCC1)c1cccs1,-1,2,-1,-1,0,2,nt,nt
CCOC(=O)N/N=C/c1cn(CCCOc2ccccc2)c2ccccc12,-2,6,-1,-1,0,105*,85*,34*
COc1ccccc1-n1nnnc1SCC(=O)Nc1ccc(C)c(N)c1,1,-2,0,-1,0,94*,81*,58*
CCCCCc1nnc(NC(=O)C2CCCO2)s1 (stereo not drawn),3,4,1,-1,1,5,nt,nt

# Assay outcomes: PubChem, The Scripps Research Institute Molecular Screening Center
